The text below walks through data of PubChem BioAssay AID1946 (Johns Hopkins Ion Channel Center, 2009).

Among all 2,400 compounds or so, about 180 (7.5%) were called active. The sample holds actives, similar compounds and a random draw of the others, so the mix is not that of the screen. Unmarked numbers belong to inactive results.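 Rule for the calls: active = readout below zero, meaning a drop past 3 SD under the dofetilide-free negative control mean; inactive = the rest.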

For the assay, the target named is Potassium voltage-gated channel subfamily KQT member 2 (Rattus norvegicus) (UniProt O88943). In words: rat KCNQ2 channel inhibition by compounds alone, confirmation, counter-screen for hERG block protector project, cell-based, CHO, FluxOR thallium flux (AID 1946). To be noted: CHO-KCNQ2 cells, FluxOR thallium flux fluorescence; at 10 µM; stronger effect = lower value; zero marks the 3-SD hit cutoff. On the technique in general: The purpose of a counterscreen is to sort out artefacts and off-target activity.
Chain of Potassium voltage-gated channel subfamily KQT member 2 (Rattus norvegicus) (O88943 whole entry, looked up): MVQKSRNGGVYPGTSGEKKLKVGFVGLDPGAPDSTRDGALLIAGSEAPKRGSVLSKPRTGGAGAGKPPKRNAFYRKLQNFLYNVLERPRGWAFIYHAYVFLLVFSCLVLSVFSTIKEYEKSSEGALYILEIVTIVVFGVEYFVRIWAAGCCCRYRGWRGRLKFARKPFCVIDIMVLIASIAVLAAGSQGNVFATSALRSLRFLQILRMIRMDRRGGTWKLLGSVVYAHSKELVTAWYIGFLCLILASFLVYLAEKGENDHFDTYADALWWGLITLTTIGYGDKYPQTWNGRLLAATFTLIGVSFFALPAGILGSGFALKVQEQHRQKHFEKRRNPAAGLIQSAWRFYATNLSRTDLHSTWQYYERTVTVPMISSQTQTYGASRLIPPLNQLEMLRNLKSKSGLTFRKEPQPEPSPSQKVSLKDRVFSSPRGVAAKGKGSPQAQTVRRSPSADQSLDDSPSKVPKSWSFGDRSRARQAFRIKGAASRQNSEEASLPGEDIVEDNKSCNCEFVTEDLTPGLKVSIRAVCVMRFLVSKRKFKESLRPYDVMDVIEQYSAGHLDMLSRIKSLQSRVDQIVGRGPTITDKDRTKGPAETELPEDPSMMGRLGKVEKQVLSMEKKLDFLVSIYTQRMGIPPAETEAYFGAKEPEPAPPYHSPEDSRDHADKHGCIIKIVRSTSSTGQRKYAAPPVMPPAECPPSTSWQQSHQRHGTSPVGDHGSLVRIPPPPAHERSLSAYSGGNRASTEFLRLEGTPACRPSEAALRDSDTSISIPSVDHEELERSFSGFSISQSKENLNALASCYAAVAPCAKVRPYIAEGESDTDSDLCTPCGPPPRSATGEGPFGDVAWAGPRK
Consider `CCOc1ccc(NC(=O)CS(=O)CC(=O)NC2CCCc3ccccc32)cc1` (centres undefined), for which the activity change vs negative control was 8.3%.

For the molecule `CN(C)CCNc1ncnc2c1sc1nc(N3CCCC3)c3c(c12)CC(C)(C)OC3`, the activity change vs negative control was 8.8%. For `Cc1cc(C(=O)NP(=O)(N2CCOCC2)N2CCOCC2)c(C)n1-c1ccc(Br)cc1` the value was -0.1% (active); for `CCN(Cc1ccccc1)C(=S)NC(=O)c1ccccc1Br`, 96.1%. To `Cc1ccc(C(C)NC(=O)C2CCCC2)cc1C` (centres undefined) belongs 66.7%; to `Cc1cccc(C(=O)NC(=S)N(C)C2CCCCC2)c1`, 46.3%. On to `Cc1c(N2C(=O)/C(=C\c3ccccc3O)SC2=S)c(=O)n(-c2ccccc2)n1C`, for which the activity change vs negative control was 90%. Turning to `O=C(NN1C(=O)C2C(c3ccccc3)C=CC(c3ccccc3)C2C1=O)c1cccc(Br)c1` (centres undefined), the activity change vs negative control was 10.8%. As to `O=C(COc1ccc(Cl)cc1Cl)Nc1cccnc1`, the activity change vs negative control is 11%.

Take `O=c1c(O)c(-c2ccc3c(c2)OCO3)oc2ccccc12`: the activity change vs negative control is 35%. Turning to `O=C(NC(=S)N1CCc2ccccc21)c1ccccc1Cl`, the activity change vs negative control was 93%. On to `O=C(NC(=S)N1CCCCCC1)c1ccc(Cl)cc1Cl`, for which the activity change vs negative control was 30.8%. To `O=C(NC(=S)NCCc1ccccc1)c1cccc(Cl)c1` belongs 5.4%; to `O=C(CN1CCCCCC1)Nc1ccc(Oc2ccccc2)cc1`, 3.4%. As for `Cc1cc(SCC(=O)c2cccc([N+](=O)[O-])c2)nc(=O)[nH]1`, the activity change vs negative control was 7.5%. As for `O=C(NN1C(=O)C2C(c3ccccc3)C=CC(c3ccccc3)C2C1=O)c1ccncc1` (centres undefined), the activity change vs negative control was -13% (active). To `Cc1c(-c2ccccc2)sc2nc[nH]c(=S)c12` belongs 75%; to `Cc1cccc(OCC(=O)NC(=S)N2CCCc3ccccc32)c1`, -0.9% (active). Take `CC(NC(=O)c1ccc(Br)cc1)c1ccc2c(c1)CCCC2` (centres undefined): the activity change vs negative control is 62.8%. As to `CNC(=S)Nc1sc2c(c1C(=O)OC)CCC2`, the activity change vs negative control was 31.9%. As to `CCOC(=O)CSc1nnc(NC(=O)c2ccc3c(c2)OCO3)s1`, the activity change vs negative control was 5.6%. For `CC1CCCCC1n1c(=S)[nH]c2ccccc2c1=O` (centres undefined), the activity change vs negative control was 28%. As for `S=c1nc(C2CC2)[nH]c2ccccc12`, the activity change vs negative control is 58.2%. Consider `Cc1ccc(/C=N/N2C(=O)c3ccccc3NC2c2ccc(C)cc2)cc1` (centres undefined), for which the activity change vs negative control was -1.1% (active).

Consider `CCCCC(=O)Nc1ccc(NCc2ccc(C)s2)cc1`, for which the activity change vs negative control is 66.2%. For `COc1ccc(C(=O)NNC(=O)CSc2nnc(COc3ccccc3)n2C)cc1` the value was 6%. Regarding `O=C1CCN(S(=O)(=O)c2ccc(Cl)cc2)CCN1`, the activity change vs negative control was -0.2% (active). Turning to `Cc1cccc(NC(=S)NC(=O)c2ccc(Br)o2)c1`, the activity change vs negative control is 69.7%.

On to `CCOC(=O)c1nnn(CC(=O)Nc2ccccc2OC)c1C(=O)OCC`, for which the activity change vs negative control was 7.9%. To `CC(=O)c1c(N)[nH]c(-c2ccccc2)nc1=S` belongs 22.9%; to `CC(C)(C)c1cc(-c2n[nH]c(=S)n2-c2ccccc2F)n[nH]1`, 39.3%.

Consider `COc1ccc(-n2ncc3c2CC(C)(C)CC3NC(=O)c2cn[nH]c2)cc1` (centres undefined), for which the activity change vs negative control was 0.2%.

On to `C=CCc1cccc(C2Nc3ccccc3C(=O)N2O)c1O` (centres undefined), for which the activity change vs negative control was 19%. In the case of `O=C(CCc1ccccc1)Nc1nccs1`, the activity change vs negative control is 4.5%.

As for `Cc1ccc(C(=O)NNC(=S)NC(=O)c2ccccc2)cc1`, the activity change vs negative control was -4.5% (active). For the molecule `Cc1ccc(C(=O)N/N=C(/CC(=O)c2cccs2)C(F)(F)F)cc1`, the activity change vs negative control was 28.2%. To `CCCCCn1c(=S)[nH]c2ncccc2c1=O` belongs 48.4%; to `CCC(=O)N(CC)c1nc(-c2ccc(OC)cc2)cs1`, 60.4%. For `Cc1ccc(OC(=O)c2sc3ncn(C)c(=O)c3c2C)cc1`, the activity change vs negative control was -1.4% (active). With `COc1ccc(OCC(=O)NNC(=O)C(=O)Nc2ccc(C)cc2)cc1`, the activity change vs negative control is 7.7%. To `CCOc1ccc(-n2cnc3sc(C)c(C)c3c2=O)cc1` belongs 3%. On to `CC(=O)c1ccc(N2CCN(C(=O)Cc3ccccc3)CC2)c(F)c1`, for which the activity change vs negative control was -0.2% (active). On to `COc1ccccc1NC(=O)C(=O)NNC(=O)COc1ccc2ccccc2c1`, for which the activity change vs negative control was 115%. For the molecule `S=C(NCCc1ccccc1)NCCN1CCOCC1`, the activity change vs negative control is 11.5%. For the molecule `Cc1ccc(NC(=O)CCc2nc3sc4c(c3c(=O)[nH]2)CCCC4)c(Br)c1`, the activity change vs negative control was -0.3% (active). With `S=c1[nH]cnc2scc(-c3ccc(Cl)cc3)c12`, the activity change vs negative control is 49.5%.

As to `CCCN1C(=O)/C(=C/c2ccc3c(c2)OCO3)NC1=S`, the activity change vs negative control was 19.4%. Consider `CCOC(=O)NC(=S)Nc1ccc(C(C)(C)C)cc1Br`, for which the activity change vs negative control was 16.6%. With `CC(=O)c1cccc(NC(=O)NCc2cccs2)c1`, the activity change vs negative control is 8.1%. To `CCC(C)N(C(=O)CSc1nnc(NC(C)C)s1)C1CCS(=O)(=O)C1` (centres undefined) belongs -0.9% (active); to `Cc1nc2ccccc2n1-c1ccccc1`, 19.5%. Consider `COc1ccc(S(=O)(=O)Nc2cccnc2)cc1`, for which the activity change vs negative control is -2.7% (active). With `CCOc1ccc(/C=C2/SC(=O)NC2=S)cc1`, the activity change vs negative control was 111%. In the case of `Cc1[nH]n2c(=O)cc(C(C)(C)C)nc2c1-c1ccccc1`, the activity change vs negative control is 38.2%. Turning to `O=C(NC(=S)Nc1nc(-c2ccc([N+](=O)[O-])cc2)cs1)c1ccco1`, the activity change vs negative control is 42%. Turning to `N#Cc1c(NC(=O)c2cc(-n3cnnc3)ccc2Cl)sc2c1CCCC2`, the activity change vs negative control was 13%. For `O=C(NC(=S)N(CC1CCC1)CC1CCCO1)c1cccc([N+](=O)[O-])c1` (centres undefined) the value was 63.2%. For `Oc1c(Br)cc(Cl)cc1C=Nc1ccccc1Br` the value was 57.7%; for `COc1ccc(C(=O)N2CCN(Cc3ccc4c(c3)OCO4)CC2)cc1[N+](=O)[O-]`, 4.4%. To `Cc1oc(-c2cccs2)nc1CN1CCC(C(=O)N2CCCC2)CC1` belongs 12.1%. In the case of `C=CCN(CC=C)C(=S)NC(=O)c1ccc([N+](=O)[O-])cc1`, the activity change vs negative control is 72.2%.

As for `O=C(Nc1ccc(N2CCOCC2)cc1)c1ccc(S(=O)(=O)N2CCCCC2)cc1`, the activity change vs negative control was 10.5%.

For `O=C(/C=C/Nc1ccc(F)cc1)c1ccco1`, the activity change vs negative control is 12.2%. For `COc1ccc(-n2c(=S)[nH]c3ccccc3c2=S)cc1` the value was 22.2%; for `Cc1c(C(=O)NC(=S)NCc2cccnc2)oc2ccccc12`, 5.5%; for `O=C(NC(=S)NC1CCCc2ccccc21)c1ccco1` (centres undefined), 28.4%. For `C=CCn1c(N2CCCCCC2)nc2c1c(=O)n(C)c(=O)n2C` the value was 15.6%. For `COc1ccc(-c2csc(NC(=S)NC(=O)c3ccco3)n2)cc1`, the activity change vs negative control was 21.1%. `CCCCCC(=O)NNC(=S)NC(=O)c1ccc([N+](=O)[O-])cc1`: the activity change vs negative control is -10.1% (active). For `CCCOc1ccc(CN(CCC#N)C(=S)NC(=O)c2ccccc2)cc1` the value was 35.1%; for `CCN(CC)C(=S)NC(=O)c1ccc(Cl)cc1Cl`, 32%; for `Cc1ccc(NS(=O)(=O)c2ccc(NC(=O)c3ccccc3C(=O)O)cc2)cc1C`, 10.8%. Consider `Cc1cccnc1NC(=O)c1csnn1`, for which the activity change vs negative control was 14.2%. `O=C(COC(=O)C1CCC(=O)N1)Nc1cc(Cl)ccc1Cl` (centres undefined): the activity change vs negative control is 4.6%. Take `CC(=O)/C=C1/C(=O)Nc2ccccc21`: the activity change vs negative control was -4.4% (active).

On to `O=C(COc1ccc([N+](=O)[O-])cc1)Nc1cccnc1`, for which the activity change vs negative control was -4.2% (active).

On to `O=C(NC(=S)Nc1ncc(Br)cc1Br)c1ccccc1`, for which the activity change vs negative control was 28.8%. To `CCCOc1ccc(C(=O)NNC(=S)NC(=O)c2ccco2)cc1` belongs -4.6% (active); to `CCOC(=O)c1sc2nc(C)nc(SCC(=O)N(C)C3CCS(=O)(=O)C3)c2c1C` (centres undefined), 20.9%; to `Cc1c(Cl)cccc1NC(=S)N=Nc1c(O)n(CN2CCOCC2)c2ccccc12`, 28.6%. For `O=C(NC(=S)Nc1ccccc1N1CCCC1)c1cccs1` the value was 14.1%; for `Cc1ccc2cc(CCNC(=O)C(=O)c3c(C)[nH]c4ccccc34)c(=O)[nH]c2c1`, 0.8%. For `CCOC(=O)c1ccc(NC(=O)Cn2nnc(-c3ccccc3)n2)cc1` the value was -3.4% (active); for `O=c1c2cc(Cl)ccc2nc(-c2ccc([N+](=O)[O-])cc2)n1O`, 54.4%; for `O=C(Nc1ccc(Oc2cccnc2)cc1)c1cccc([N+](=O)[O-])c1`, 13.8%. In the case of `O=C(Nc1nc2c(Br)cc(Br)cc2c(=O)s1)C1CCC1`, the activity change vs negative control was 40.8%. As to `COc1ccc(NC(=S)NC(NC(=O)c2cccc3ccccc23)C(Cl)(Cl)Cl)c([N+](=O)[O-])c1` (centres undefined), the activity change vs negative control is -0.3% (active).

`CCOC(=O)c1nnn(CC(=O)Nc2cccc(F)c2)c1C(=O)OCC`: the activity change vs negative control is 14.1%. For `O=C(NC(=S)Nc1ccccc1N1CCCCC1)c1cccs1` the value was 0% (active); for `CCCn1c(SCC(=O)N2CCN(C(C)=O)CC2)nc2sc3c(c2c1=O)CCC3`, 51.5%.

In the case of `Cc1nn(-c2ccccc2)c(Cl)c1/C=C1\SC(=S)NC1=O`, the activity change vs negative control was 81.9%. To `CCN(CC)CCCN1C(=O)c2oc3ccccc3c(=O)c2C1c1cccs1` (centres undefined) belongs 44.2%; to `O=C1CC(C(=O)N2CCOCC2)C2(CCCCC2)O1` (centres undefined), -1% (active).

On to `COC(=O)CNc1nc(Cl)nc(Nc2ccc(C)cc2)n1`, for which the activity change vs negative control was -0.4% (active). For `O=C(NC(=S)N1CCCc2ccccc21)c1ccccc1`, the activity change vs negative control was 21.6%. To `Nc1nnc(SCC(=O)OCc2ccc(F)cc2)s1` belongs -2.1% (active); to `Cc1ccc(-c2c(=O)n(O)c3ccccc3[n+]2[O-])cc1`, 88.6%.

Take `Cc1c(/C=C2\SC(=O)N(CC(=O)Nc3ccc4c(c3)OCO4)C2=O)c2ccccc2n1C`: the activity change vs negative control was 8%. For `CC1CCN(S(=O)(=O)c2ccc3nc(N4CCN(c5ccccc5)CC4)ccc3c2)CC1` the value was 4.3%.
